From PubChem BioAssay (NCATS)
Results filed as inconclusive are left out. Active and inactive are the calls of the source. The call rests on the fitted dose curve; in most records, active means well fitted inhibition curve with a large enough effect; inconclusive means small, poorly fitted or top-dose-only effect; inactive means no such curve, though single readings can be large or run the other way.

Molecular target: Cytochrome P450 2D6 (Homo sapiens) (UniProt P10635)
Assay: qHTS Assay for Inhibitors and Substrates of Cytochrome P450 2D6 (AID 891); further: nearly all actives have a fitted effect of over 60% in size
In short: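 Luminescent read-out of luciferin formed by 5 nM human CYP2D6 demethylating 30 uM Luciferin-ME EGE (Km level) over 60 min at room temperature after NADPH regeneration addition. Data normalized to full inhibition by 1.43 uM quinidine.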
Potency means the concentration at half of the fitted maximal effect.

Sequence of Cytochrome P450 2D6 (Homo sapiens) (P10635 whole entry, looked up): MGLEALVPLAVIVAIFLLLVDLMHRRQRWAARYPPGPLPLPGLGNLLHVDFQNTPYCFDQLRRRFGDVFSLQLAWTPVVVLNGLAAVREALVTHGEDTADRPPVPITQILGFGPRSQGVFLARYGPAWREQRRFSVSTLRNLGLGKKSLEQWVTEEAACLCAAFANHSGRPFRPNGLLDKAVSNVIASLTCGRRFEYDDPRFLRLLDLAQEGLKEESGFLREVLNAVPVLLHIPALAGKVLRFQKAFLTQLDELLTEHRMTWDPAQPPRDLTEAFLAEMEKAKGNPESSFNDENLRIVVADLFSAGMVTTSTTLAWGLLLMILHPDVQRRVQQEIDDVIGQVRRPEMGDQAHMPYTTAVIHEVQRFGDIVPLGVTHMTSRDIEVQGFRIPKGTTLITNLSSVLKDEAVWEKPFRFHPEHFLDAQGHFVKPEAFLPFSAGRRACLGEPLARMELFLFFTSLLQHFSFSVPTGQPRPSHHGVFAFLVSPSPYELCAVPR

Structure (SMILES) | Potency
FC(F)(F)c1ccccc1-c1ccc2ncnc(NCc3cccnc3)c2c1 | 1.58 µM (active)
CN(C)C(=O)c1ccc(-c2cncnc2NCCc2cnc[nH]2)cc1 | 0.794 µM (active)
c1csc(CNc2ccnc(-c3ccoc3)n2)c1 | 3.16 µM (active)
CCNc1ncc2nc(-c3cc(F)cc(F)c3)c(=O)n(C[C@H]3CCCO3)c2n1 | 0.158 µM (active)
CN(C)C(=O)c1ccc(-c2cncnc2N2CCNCC2)cc1 | 7.94 µM (active)
COc1ccc2[nH]cc(CCNc3ncnc4ccc(-c5cccnc5)cc34)c2c1 | 7.94 µM (active)
CNc1cc(-c2ccccc2CN(C)C)ncn1 | 0.631 µM (active)
